Test results taken from PubChem BioAssay (EPA / NIEHS).
The source made the active and inactive calls. The calls were made as follows: active = hit-call score of the fitted dose curve at least 0.9, where 1 is the maximum; inactive = score below 0.9.

Assay: ATG_PXRE_CIS: Attagene CIS-FACTORIAL HepG2 Assay for human Pregnane X Receptor Element (PXRE) (AID 2282957)
Details: HepG2 Attagene CIS-FACTORIAL PXRE reporter, mRNA; actives raise or lower the signal
Protocol: ATG_CIS is a cell-based, multiplexed-readout assay that uses HepG2, a human liver cell line, with measurements taken at 24 hours after chemical dosing in a 24-well plate.ATG_PXRE_CIS is one of 52 assay component(s) measured or calculated from the ATG_CIS assay. It is designed to make measurements of mRNA induction, a form of inducible reporter, as detected with fluorescence intensity signals by Reverse transcription polymerase chain reaction (RT-PCR) and Capillary electrophoresis technology.Data from the assay component ATG_PXRE_CIS was analyzed into 1 assay endpoint. This assay endpoint, ATG_PXRE_CIS, was analyzed with bidirectional fitting relative to DMSO as the negative control and baseline of activity. Using a type of inducible reporter, measures of mRNA for gain or loss-of-signal activity can be used to understand the reporter gene at the transcription factor-level as they relate to the gene NR1I2. Furthermore, this assay endpoint can be referred to as a primary readout, because this assay has produced multiple assay endpoints where this one serves a reporter gene function. To generalize the intended target to other relatable targets, this assay endpoint is annotated to the nuclear receptor intended target family, where the subfamily is non-steroidal.
Human liver HepG2 cells are transiently transfected with multiple reporter transcription units (MRTUs) in 6-well plates using FuGene 6 reagent (Roche; 3 ml FuGene/1 mg DNA). The MRTU constructs are regulated by a cis-regulating element (promoter). […] A major difference between the CIS and TRANS system is that in CIS activities of endogenous TFs are measured, whereas the TRANS assay evaluates changes in activities of exogenous, chimeric NR-Gal4 proteins. […] At the end of 24 hour incubation, total RNA was isolated using TriZol reagent (Invitrogen). The isolated RNA is then reverse-transcribed using oligo(dT) primer and Mo-MLV reverse transcriptase (Invitrogen) with DNAse I (Ambion) treatment for 30 min. The one-tenth of the produced cDNA was amplified by PCR using Taq DNA polymerase (Invitrogen) and two reporter sequence-specific primers. The PCR products were fluorescently labeled by primer extension with 6-arboxyfluorescein (6-FAM) 5'-labeled reporter sequence-specific primer (2 min at 95 C, 20 s at 68 C and 10 min at 72 C) and these products were digested with 5U of HpaI (New England Biolabs) for 2h at 37 C. The fragments were purified using Qiaquick PCR columns (Qiagen), analyzed on an ABI 3130xL genetic analyzer (Applied Biosystems) with peak positions identified by using a set of X-rhodamine (ROX)-labeled MapMarker1000 molecular weight standards (BioVentures). The raw capillary electrophoresis data was processed using Attagraph software (Attagene).

SMILES | outcome | AC50
Cn1c([N+](=O)[O-])cnc1COC(N)=O | inactive | 
C#CC1(O)CC[C@H]2[C@@H]3CCC4=CCCC[C@@H]4[C@H]3CC[C@@]21C (stereo not given in full) |  | 2.58 µM (active)
Nc1ncn([C@@H]2O[C@H](CO)[C@@H](O)[C@H]2O)c(=O)n1 | inactive | 
C=CC(C)(C)C | inactive | 
O=C(O)Cc1c(Cl)ccc(Cl)c1Cl | inactive | 
C=C(C)C(=O)OCCO | inactive | 
CCC(C)C=O (stereo not given) | inactive | 
COCCCOCCCOC | inactive | 
CC(=O)Nc1nnc(S(N)(=O)=O)s1 | inactive | 
CC(C)(C)c1n[nH]c(=O)n(N)c1=O | inactive | 
C=C1C2CCC(C2)C1(C)C (stereo not given) |  | 31.4 µM (active)
CCOc1ccc(N)c([N+](=O)[O-])c1 | inactive | 
CCC(C)OC(=O)c1ccc(O)cc1 (stereo not given) |  | 27.8 µM (active)
CC(CC=O)CCCC(C)(C)O (stereo not given) |  | 41.2 µM (active)
Cc1cc(O)c(Cl)c(C)c1Cl |  | 15.1 µM (active)
Cc1oncc1C(=O)Nc1ccc(C(F)(F)F)cc1 | inactive | 
CCC(CC)C(=O)O | inactive | 
O=c1[nH]nc(-c2ccc([N+](=O)[O-])o2)o1 | inactive | 
O=C1CCCCCN1SSN1CCCCCC1=O | inactive | 
Cc1cc(C)c(C)cc1C | inactive | 

SMILES | outcome | AC50
C=CC(=O)OCCC(=O)O | inactive | 
O=P(O)(O)Oc1ccccc1 | inactive | 
CC(C)COC(=O)C=Cc1ccccc1 |  | 27.2 µM (active)
O=C(Oc1ccccc1)c1ccc2ccccc2c1O |  | 21.5 µM (active)
CC(=O)CC(N)=O |  | 0.0836 µM (active)
COCc1c(C(C)C)nc(C(C)C)c(/C=C/[C@@H](O)C[C@@H](O)CC(=O)O)c1-c1ccc(F)cc1 |  | 2.12 µM (active)
CCCCCC/C=C/C=O |  | 37.8 µM (active)
O=C(O)CC(C(=O)O)C(CC(=O)O)C(=O)O (stereo not given) | inactive | 
CC(C)(C)c1ccc(-c2ccc(C(C)(C)C)cc2)cc1 | inactive | 
CC1=NN(c2cc(S(=O)(=O)O)ccc2Cl)C(=O)C1N=Nc1ccccc1 (stereo not given) | inactive | 
Cc1c(C)c([N+](=O)[O-])c(C(C)(C)C)c([N+](=O)[O-])c1C |  | 1.93 µM (active)
Nc1ccc2cc3ccccc3cc2c1 |  | 13.2 µM (active)
Cc1ccc(C2OC[C@@H]3OC(c4ccc(C)cc4)O[C@H]([C@H](O)CO)[C@@H]3O2)cc1 (stereo not given in full) |  | 12.9 µM (active)
C[Si](C)(C)O[Si](O)(O)O |  | 26.9 µM (active)
CCOC(=O)[C@H](C)O |  | 27.2 µM (active)
O=C1CCC(=O)N1Cl | inactive | 
C=CCCCCCCCCC(=O)OCCCC |  | 42.1 µM (active)
COc1ccc(C(Cl)=C(c2ccc(OC)cc2)c2ccc(OC)cc2)cc1 |  | 2.54 µM (active)
CCCc1ccc(OC)cc1 | inactive | 
CC(C)(c1cc(Br)c(OCCO)c(Br)c1)c1cc(Br)c(OCCO)c(Br)c1 |  | 0.484 µM (active)
